Test results as given in PubChem BioAssay (NCATS).
Records with an inconclusive call do not appear. Entries that show only a call come without a potency. Activity calls are given as the source filed them. Calls follow the shape of the dose curve; as a rule, active = well fitted inhibition curve with a large enough effect; inconclusive = small, poorly fitted or top-dose-only effect; inactive = no such curve, though single readings can be large or run the other way.

Test: BET inhibitor-based combinations targeting novel dependencies in MECOM-rearranged (r) AML: OCI-AML3 cell line (AID 2202232); also: nearly all actives have a fitted effect of over 35% in size
Conditions: CellTiter-Glo luminescence, 48 h; Potency: OCI-AML3 viability; series mostly up to 46 µM
Source text: Ecotropic viral insertion site 1 (EVI1) is located on chromosome 3q26.2 as part of the MECOM (MDS and EVI1 complex) locus. Under normal hematopoiesis, EVI1 is a regulator of hematopoietic stem cell maintenance and self-renewal and EVI1 levels decrease as the cells differentiate. In approximately 5-10% of de novo acute myeloid leukemia (AML) EVI1 is aberrantly expressed, including Chromosomal inv(3)(q21;q26.2) or t(3;3)(q21;q26.2) alterations (MECOM-r) that account for about 50% of AML with EVI1 overexpression 31. AMLs with high levels of EVI1 have a poor prognosis and an overall survival time averaging between 10-14 months. EVI1 overexpression confers resistance in leukemia cells, highlighting the need to develop new targeted therapies for EVI1 overexpressing AMLs.
Here, we performed an unbiased chemical drug screening by evaluating the single agent activity of a collection of 2,480 oncology-focused, approved and investigational drugs (NCATS Mechanism Interrogation Plates, MIPE v5.0) against a panel of seven AML cell lines. These included four MECOM-r cell-lines (AML-191, AML-194, UCSD-AML1 and HNT-34) and three non-MECOM-r AMLs (MV4-11, OCI-AML3 and SET-2). Exploiting the mechanistic redundancy built in the library, we identified target-level sensitivities in MECOM-r AML cells and relative activity as compared to other AML subtypes.
A collection of 2480 mechanistically annotated dugs (MIPE v5.0) was used to screen four 3q26.2 rearranged AML cell lines and three non-3q26.2 rearranged AML cell lines. This library purposely exploits redundancy by including multiple inhibitors of key onco-targets, while simultaneously encompassing mechanistic diversity, targeting more than 800 distinct mechanisms of action. Briefly, cells were seeded in 5 uL of growth media using a Multidrop Combi dispenser into 1536 well white polystyrene tissue culture treated plates (Corning) at a density of 500cells/well. For each cell-line, for each of the 2480 drugs in MIPE v5.0 library, an 11-point dose curve was generated via a 1536 pin-tool. Plates were incubated for 48 hr at standard incubator conditions, covered by a stainless steel gasketed lid to prevent evaporation. Cell viability was determined by luminescence based, Cell Titer Glo assay (Promega). In detail, 3 uL of Cell Titer Glo were added to each well and plates were incubated at room temperature for 15 min with a stainless-steel lid in place. Luminescence readings were taken using a Viewlux (PerkinElmer) with a 2 s exposure time per plate. Compound dose-response curves were normalized to DMSO and empty well controls on each plate. Quantitative drug activity data from dose-response curves was determined utilizing area Under the Curve (AUC) and Z-transformed AUC (Z-AUC, a mean-centering transformation applied to each individual cell-line screened).
Potency is read from the fitted curve at half-maximal effect.

Structure (SMILES) | Potency
COc1ccc(N(C(=O)Oc2c(C)cccc2C)c2ccnc(Nc3ccc(N4CCN(C)CC4)cc3)n2)c(OC)c1 | 5.9 µM (active)
COc1cc(C)[nH]c(=O)c1CNC(=O)c1c(C)n([C@H](C)C2CCN(CC(F)(F)F)CC2)c2ccccc12 | 14.8 µM (active)
COC(=O)[C@]12CCC(C)(C)C[C@H]1[C@H]1C(=O)C=C3[C@@]4(C)C=C(C#N)C(=O)C(C)(C)[C@@H]4CC[C@@]3(C)[C@]1(C)CC2 | 2.63 µM (active)
C/C1=C/C[C@@H](/C(C)=C/c2csc(C)n2)OC(=O)C[C@H](O)C(C)(C)C(=O)[C@H](C)[C@@H](O)[C@@H](C)CCC1 | 0.059 µM (active)
CN(C)[C@@H]1C(=O)C(C(N)=O)=C(O)[C@@]2(O)C(=O)C3=C(O)c4c(O)cccc4[C@@](C)(O)[C@H]3C[C@@H]12 | inactive
C[C@]12Cc3cn[nH]c3C[C@@H]1CC[C@@H]1[C@@H]2CC[C@@]2(C)[C@H]1CC[C@]2(C)O | inactive
Cc1c(N)nc([C@H](CC(N)=O)NC[C@@H](N)C(N)=O)nc1C(=O)N[C@H](C(=O)N[C@@H](C)[C@H](O)[C@@H](C)C(=O)N[C@@H](C(=O)NCCc1nc(-c2nc(C(=O)NCCC[S+](C)C)cs2)cs1)[C@@H](C)O)C(O[C@H]1O[C@H](CO)[C@H](O)[C@@H](O)[C@H]1O[C@H]1O[C@H](CO)[C@@H](O)[C@H](OC(N)=O)[C@@H]1O)c1cnc[nH]1 (stereo not given in full) | inactive
O=S(=O)(F)Cc1ccccc1 | inactive
C[C@](O)(COc1ccc(C#N)cc1)C(=O)Nc1ccc(C#N)c(C(F)(F)F)c1 | inactive
C=C[C@H]1CN2CCC1C[C@@H]2[C@@H](O)c1ccnc2ccccc12 (stereo not given in full) | inactive
CC1=C(O)C(=O)C=C2C1=CC=C1[C@@]2(C)CC[C@@]2(C)[C@@H]3C[C@](C)(C(=O)O)CC[C@]3(C)CC[C@]12C | 0.742 µM (active)
O=c1cccc2n1CC1CNC[C@H]2C1 | inactive
C[C@]12CC[C@H]3[C@@H](CCC4=CC(=O)CC[C@@]43C)[C@H]1CC[C@H]2OC(=O)CCC1CCCC1 | inactive
C[C@@H]1CC[C@H]2[C@@H](C)C(=O)O[C@@H]3O[C@@]4(C)CC[C@@H]1[C@]32OO4 | 1.18 µM (active)
O=C1C=CC[C@@H]2[C@H]3CCCN4CCC[C@@H](CN12)[C@@H]34 | inactive
CCCC[N+]1(C)[C@H]2CC(OC(=O)[C@H](CO)c3ccccc3)C[C@H]1[C@H]1O[C@H]12 (stereo not given in full) | inactive
O=c1[nH]c2ccccc2n1C1CCN(Cc2ccc(-c3[nH]c4cc5ncnc5cc4nc3-c3ccccc3)cc2)CC1 | 9.34 µM (active)
NN=C(N)N | inactive
C[C@@H]1C[C@@H]([C@H](O)CC2CC(=O)NC(=O)C2)C(=O)[C@@H](C)C1 | 1.66 µM (active)
COc1ccc2c(c[n+](C)c3c4cc5c(cc4ccc23)OCO5)c1OC | 5.9 µM (active)

Structure (SMILES) | Potency
CN1C(=O)CCS(=O)(=O)C1c1ccc(Cl)cc1 (stereo not given) | inactive
CCCN1CCO[C@@H]2c3cc(O)ccc3OC[C@H]21 | inactive
Cc1cccc(C)c1NC(=O)CN1CCCC1=O | inactive
CC(=O)Nc1ccc(OC[C@](C)(O)C(=O)Nc2ccc([N+](=O)[O-])c(C(F)(F)F)c2)cc1 | inactive
Cn1cc(C2=C(c3cn(C4CCN(Cc5ccccn5)CC4)c4ccccc34)C(=O)NC2=O)c2ccccc21 | inactive
C[C@]12CCC(=O)C(O)=C1CC[C@@H]1[C@@H]2CC[C@]2(C)C(=O)CC[C@@H]12 | inactive
COC[C@@H](NC(C)=O)C(=O)NCc1ccccc1 | inactive
COC12C(COC(N)=O)C3=C(C(=O)C(C)=C(N)C3=O)N1CC1C2N1C (stereo not given) | inactive
Fc1ccc(C(OCCN2CCN(CCCc3ccccc3)CC2)c2ccc(F)cc2)cc1 | 29.5 µM (active)
O=C(N[C@@H](COc1ccc2[nH]c(=O)[nH]c2c1)c1ccccc1)c1cccn(Cc2ccc(F)c(F)c2)c1=O | 10.5 µM (active)
Cc1sc2c(c1C)C(c1ccc(Cl)cc1)=NC(CC(N)=O)c1nnc(C)n1-2 (stereo not given) | 0.0934 µM (active)
CNCC(O)c1ccc(O)cc1 (stereo not given) | inactive
O=C(CBr)N1CC([N+](=O)[O-])([N+](=O)[O-])C1 | 34 µM (active)
Cc1ccccc1-n1c(Cn2cnc3c(N)ncnc32)nc2cccc(C)c2c1=O | 2.95 µM (active)
O=c1[nH]c2ccccc2n1CCCN1CCC(n2c(=O)[nH]c3cc(Cl)ccc32)CC1 | inactive
CCOC(=O)c1c(C(C#N)=CN)c2ccc(Cl)c(Cl)c2n1C | inactive
C[C@]12COC(=O)C[C@@H]1CC[C@@H]1[C@@H]2CC[C@@]2(C)[C@H]1CC[C@]2(C)O | inactive
C#CCN(C)[C@H](C)Cc1ccccc1 | inactive
CN1C(=O)COc2c(C(=O)NC3CN4CCC3CC4)cc(Cl)cc21 (stereo not given) | inactive
CC(N[C@H]1C[C@@H]1c1ccccc1)c1ccc2c(c1)OCCO2 (stereo not given in full) | inactive
